In the library only some 9.4% were active in any assay of this set; here they are far more common.
IMPase Li inh: membrane-permeable IMPase blocker, potentiated with lithium | CHO-M1 cells, IP1 TR-FRET (IP-One), carbachol + lithium | Potency, µM (highest dose often 59.4 µM), hits mostly inhibitors | actives 0.35% (n = 210,000) | AID 1457;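 also: IP1 builds up when IMPase is blocked and the TR-FRET signal falls; nearly all actives have a fitted effect of over 50% in size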
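Concentration–response in CHO-M1 cells, lithium-potentiated; 30 min at 37C. IP1 detected by competitive TR-FRET after 10 min lysis at RT. Hill-fitted AC50.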
ALDH1A1 block: ALDH1A1 (human) enzyme inhibition. P00352. Purified ALDH1A1, NADH fluorescence, propionaldehyde substrate. Potency, µM (highest dose often 75.3 µM), most hits filed as inhibitors. actives 7.3% (n = 220,000); active = well fitted inhibition curve with a large enough effect, not every such curve was filed as active; inconclusive = small, poorly fitted or top-dose-only effect, or another doubt; inactive = no such curve, though single readings can be large or run the other way
Target sequence (P00352 whole entry, looked up): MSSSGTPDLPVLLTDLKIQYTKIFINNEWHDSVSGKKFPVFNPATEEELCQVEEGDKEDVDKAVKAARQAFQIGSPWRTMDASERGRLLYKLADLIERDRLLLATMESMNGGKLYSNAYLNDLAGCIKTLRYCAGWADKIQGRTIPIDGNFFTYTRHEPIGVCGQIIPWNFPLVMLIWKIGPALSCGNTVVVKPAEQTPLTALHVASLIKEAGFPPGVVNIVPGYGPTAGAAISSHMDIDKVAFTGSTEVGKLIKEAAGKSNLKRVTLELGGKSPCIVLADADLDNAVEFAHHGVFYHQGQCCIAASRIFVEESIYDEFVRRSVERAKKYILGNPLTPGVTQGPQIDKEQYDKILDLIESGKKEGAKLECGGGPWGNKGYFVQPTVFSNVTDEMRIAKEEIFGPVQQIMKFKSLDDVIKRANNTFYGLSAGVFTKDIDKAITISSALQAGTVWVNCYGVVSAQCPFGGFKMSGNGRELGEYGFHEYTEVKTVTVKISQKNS
HTT cytoprotect: cytoprotection in Huntington HTT-Q103 PC12 cell model; Potency, µM (series often up to 56.4 µM), most hits filed as activators; PC12 HTT-Q103 induced, cytoprotection, ATP luminescence, 40 h; actives 0.14% (n = 230,000); also: nearly all actives have a fitted effect of over 45% in size
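Compounds added alongside 100 nM tebufenozide, which induces toxic Q103 huntingtin exon 1-GFP in stable PC12 cells; surviving cells quantified by luminescent ATP measurement. Medium: phenol red-free DMEM, 5% equine and 5% calf serum.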
IMPase cell inh: cell-permeable inhibitors of inositol monophosphatase (IMPase); inhibition (IP1 accumulation), % at 46.1 µM; CHO-M1 cells, IP1 accumulation, HTRF TR-FRET ratio; 120,000 tested, under 10 active; P97697; active = well fitted curve in the direction sought with a large enough effect in the signal ratio, not every such curve was filed as active; inconclusive = small, poorly fitted or top-dose-only effect, or a change in a side signal; inactive = no such curve, though single readings can be large or run the other way; the % refers to the signal ratio;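 also: cells stimulated with carbachol in lithium chloride buffer; higher means more IMPase inhibition seen as more IP1 and lower FRET ratio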
Target sequence (P97697 whole entry, looked up): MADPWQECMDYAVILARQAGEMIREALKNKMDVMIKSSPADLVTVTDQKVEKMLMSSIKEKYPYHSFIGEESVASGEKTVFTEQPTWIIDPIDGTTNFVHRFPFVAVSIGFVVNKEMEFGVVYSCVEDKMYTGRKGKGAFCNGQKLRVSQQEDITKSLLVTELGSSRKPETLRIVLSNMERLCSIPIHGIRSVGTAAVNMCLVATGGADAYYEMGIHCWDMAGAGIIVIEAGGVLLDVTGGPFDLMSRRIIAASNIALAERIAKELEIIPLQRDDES
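The IP-One HTRF competitive assay in carbachol-stimulated CHO-M1 cells quantifies cellular IP1. Compounds spanned up to 46 uM final, and activity is expressed as AC50 from concentration-response fits of the ratio and donor data.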
HttQ103 aggreg: mutant huntingtin aggregation inhibition; PC12 HttQ103-GFP aggregates, Acumen cytometry, 40 h; Potency, µM (highest dose often 46.1 µM), usual class: inhibitors; actives 1.1% (n = 220,000); also: nearly all actives have a fitted effect of over 60% in size
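Steps: seed 1500 PC12 HTTQ103-GFP cells/well; add tebufenozide, 100 nM final; add compound titration; add ATPLite reagent; quantify GFP aggregates by laser scanning cytometry.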
HPGD block: blocks human HPGD enzyme activity | purified HPGD, NADH fluorescence kinetic, PGE2 substrate | Potency, µM, hits mostly inhibitors | actives 4.3% (n = 150,000); active = well fitted inhibition curve with a large enough effect, not every such curve was filed as active; inconclusive = small, poorly fitted or top-dose-only effect, or another doubt; inactive = no such curve, though single readings can be large or run the other way
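NADH formation kinetics: reaction with 30 uM PGE2 and 1 mM NAD+ (final), 20 nM enzyme, Tris-HCl pH 8 with Tween 20, after 15 min compound preincubation at room temperature. Fluorescence change, last versus first of five reads.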
Hits are given with their value; – = inactive; ? = inconclusive; · = no result shown; [ ] = remark or other dose. Unless noted, calls follow the shape of the dose curve; as a rule, active = well fitted curve in the direction sought with a large enough effect; inconclusive = small, poorly fitted or top-dose-only effect, or another doubt; inactive = no such curve, though single readings can be large; an effect the other way counts as inactive or inconclusive.

SMILES	IMPase Li inh	ALDH1A1 block	HTT cytoprotect	IMPase cell inh	HttQ103 aggreg	HPGD block
COc1ccccc1NS(=O)(=O)c1cccc(C(=O)NN=C2CCCCCC2)c1	–	13µM	–[10 µM]	·	–	–
NC(=O)c1c(NC(=S)Nc2ccc(F)cc2)sc2c1CCCC2	–	10µM	–[10 µM]	·	–[9.22 µM]	·
O=C(O)C1CC=CCC1C(=O)Nc1cccc(F)c1 (stereo not drawn)	–	28µM	–[1.9 µM]	–	?	–
COc1cc(NC(=S)NC(=O)c2ccco2)ccc1NC(=O)C(C)C	–	–	–[10 µM]	·	–	·
Cc1ccc(-c2nnn(CC(=O)N(Cc3cccs3)C(C(=O)NC(C)(C)C)c3ccco3)n2)o1 (stereo not drawn)	–	?	–[10 µM]	–	–	–
COC(=O)c1ccc(NC(=S)Nc2ccccc2)cc1	–	–	–[10 µM]	–	–	–
O=C(NNS(=O)(=O)c1ccccc1[N+](=O)[O-])c1ccc(O)cc1	–	3.16µM	–	–	–	12.6µM
COc1ccccc1NC(=S)Nc1cccc2cnccc12	–	25µM	–[10 µM]	–	–	–
CC1(C)CC(=O)C(C2C3=C(CC(C)(C)CC3=O)Oc3ccccc32)=C(O)C1 (stereo not drawn)	–	28µM	–	–	–	–
COc1ccc(-n2c(CN3CCC(C(N)=O)CC3)nc3ccc([N+](=O)[O-])cc3c2=O)c(OC)c1	–	9.5µM	–	·	–	·
COC(=O)C1=C(C)Nc2nnnn2C1c1cccnc1 (stereo not drawn)	–	–	–[10 µM]	–	–	35.5µM
Cc1cc(NC(=O)c2cccc(S(=O)(=O)N3CCCC3)c2)no1	–	35µM	–[0.074 µM]	–	–	–
COc1ccccc1Cc1noc(COc2cccc(C)c2C)n1	–	–	–[0.074 µM]	–	–	–
O=C(CSCc1c(Cl)cccc1Cl)NCC1CCCO1 (stereo not drawn)	–	?	–	–	–	5.01µM
CCOC(=O)c1c(-c2ccc(OC)cc2)csc1NC(=O)C1CCCO1 (stereo not drawn)	–	8.91µM	–[10 µM]	·	–[9.22 µM]	·
O=C(CSc1nncn1-c1cccnc1)N(c1ccccc1)c1ccccc1	–	15.8µM	–[10 µM]	·	–[9.22 µM]	·
C/C(=N\N1C(=O)c2ccccc2NC1c1ccccc1)c1ccccc1O (stereo not drawn)	–	–	·	·	·	·
O=c1cnc2cnc(N3CCOCC3)nc2n1Cc1ccc(F)cc1	–	?	–	·	·	?
COc1cc2c(cc1OC)-c1c(OC)c(OC)cc3ccnc(c13)C2=O	–	–	–[1.9 µM]	–	?	8.9µM
Cc1ccccc1-c1cc(C(=O)Nc2sc(C)c(C)c2C(N)=O)c2ccccc2n1	–	?	–	–	?	31.6µM
CC1=NN(c2ccc(C)cc2)C(=O)/C1=C\c1ccc(Br)s1	–	–	–[10 µM]	·	–	–
COC(=O)c1ccc(C(NC(=O)OCc2ccccc2)/C(F)=C/[C@@H](C)C(=O)NCCc2c[nH]c3ccc(OC)cc23)cc1 (stereo partly drawn)	–	?	–	·	·	–
Cn1ncc(N=Cc2ccccc2[N+](=O)[O-])c1C(N)=O	·	·	–[10 µM]	·	–[9.22 µM]	·
O=C(O)c1cc([N+](=O)[O-])ccc1NCc1ccccc1Cl	–	–	–	·	–	·
COc1ccc(C(=S)Nc2ccc(C)cc2)cc1	–	?	–	–	–	22.4µM
SMILES	IMPase Li inh	ALDH1A1 block	HTT cytoprotect	IMPase cell inh	HttQ103 aggreg	HPGD block
O=C(O)c1ccc(N2C(=O)CC(N3C(=O)/C(=C/c4ccc(Cl)cc4)SC3=S)C2=O)cc1 (stereo not drawn)	·	?	–[10 µM]	·	–[9.22 µM]	·
Cc1ccc(S(=O)(=O)NCc2ccco2)cc1C(N)=O	–	–	–	·	–	·
Oc1ccc(C2CNCc3sccc32)cc1O (stereo not drawn)	–	?	·	·	·	7.08µM
COCCN1C(=O)c2ccc(C(=O)Nc3nccs3)cc2C1=O	–	?	–[0.074 µM]	–	–	–
O=C(CN1CCN(Cc2ccccc2)CC1)Nc1ccccc1-c1ccccc1	–	11µM	–[10 µM]	·	–[9.22 µM]	·
Cc1ccc(-c2csc3n[nH]c(=S)n23)cc1	–	?	–[10 µM]	–	–	28.2µM
CCOC(=O)c1sc2nc3n(c(=O)c2c1C)CCC(C)CC3 (stereo not drawn)	–	11.2µM	–	–	–[9.22 µM]	25.1µM
CCCn1c(=N)n(CCOc2ccc(OC)cc2)c2ccccc21	–	–	–	–	–	–
NS(=O)(=O)c1ccc(NC(=O)c2ccc(-c3ccccc3)cc2)cc1	8.9µM	–	–[10 µM]	·	–	·
S=C(Nc1ccccc1)N1CCCCC1	–	–	–	–	–	–
CCOc1cc2c(cc1OCC)C(c1c(F)cccc1Cl)CC(=O)N2 (stereo not drawn)	·	·	·	–	·	·
Cc1cccc(N(CC(=O)NCc2ccc3c(c2)OCO3)C(=O)CCC(=O)Nc2ccccn2)c1C	–	28.2µM	–	–	–	–
CCN1CCCC1Cn1c(-c2ccccc2)nc2c(N(CCOC)CCOC)nc(C)nc21 (stereo not drawn)	–	?	–	·	·	–
CCOC(=O)c1sc2ncn(/N=C/c3ccc(O)cc3)c(=O)c2c1C	–	20µM	–	·	–	·
COc1ccccc1N1CCN(C(=O)/C=C/c2cccc([N+](=O)[O-])c2)CC1	·	14.1µM	–[10 µM]	·	–[9.22 µM]	·
CCc1ccc(OCC(=O)N(C)CCC#N)c(Br)c1	–	–	–	–	–	–
CC(=O)C1=C(C)NC(SCC(=O)c2ccc(F)cc2)=C(C#N)C1CC(C)C (stereo not drawn)	–	–	·	·	–	22µM
Cc1cc(C)n(-c2nnc(NCc3ccc(Cl)cc3)nn2)n1	–	–	–	·	?	·
CC(=O)c1sc(NC(=O)CCOc2ccccc2)nc1C	–	?	–	·	–	·
C=CCN1c2ccccc2[C@]23C[C@@H](C(=O)OC)N(S(=O)(=O)c4ccc(C)cc4)C2=NC(C(=O)OC)=C(C(=O)OC)[C@H]13	–	–[13.5 µM]	–[10 µM]	·	·	–
COc1ccc(N2COC3c4cccc5cccc(c45)C32)cc1 (stereo not drawn)	–	19µM	–[1.9 µM]	–	?	–
CN(C)c1ccc(/C=C(\C#N)c2nc(-c3ccc(Cl)c(Cl)c3)cs2)cc1	·	·	·	–	·	·
O=C(NCc1cccs1)c1nc2c(nnn2Cc2ccc(F)cc2)c(=O)[nH]1	–	–	–[10 µM]	?	–	14.1µM
Clc1ccc(-n2cccc2CN2CCc3c([nH]c4ccccc34)C2c2ccccn2)nc1 (stereo not drawn)	–	14.1µM	–	·	–	·
C#CCN1C(=O)S/C(=C/c2cc(C)n(CC)c2C)C1=O	·	7.5µM	–[10 µM]	–	–	·
SMILES	IMPase Li inh	ALDH1A1 block	HTT cytoprotect	IMPase cell inh	HttQ103 aggreg	HPGD block
Cc1ccc(Nc2cc(C)c(C#N)c3nc4ccccc4n23)cc1Cl	·	·	·	–	·	·
CCOC(=O)c1c(-c2ccc(OCC)cc2)csc1NC(=O)CCN1C(=O)c2ccccc2C1=O	–	–	–[10 µM]	·	–	–
COc1ccc(S(=O)(=O)N2c3cc(Cl)ccc3Oc3nc4ccccc4nc32)cc1	–	–	–[10 µM]	–	–	–
CCOC(=O)CNc1c(-c2ccc(O)cc2)nc2ccc(Cl)cn12	–	7.08µM	–	–	–	–
CCOC(=O)c1cc(-c2ccc(N)cc2)sc1N	–	28µM	–[10 µM]	–	–	–
CCCCS(=O)(=O)N1C2=NC(C(=O)OC)=C(C(=O)OC)[C@@H]3N(C)c4ccccc4[C@]23C[C@H]1C(=O)OC	–	–[13.5 µM]	–[10 µM]	·	·	–
COC(=O)c1cn(-c2ccccc2)nc1-c1ccccc1	–	–	?	–	–	–

Bioassay records as filed in PubChem BioAssay.
